Our source for the outcome and AC50 values is PubChem BioAssay (EPA / NIEHS).

Values joined by “and” are separate entries in the source; they are usually repeats but may differ in a detail not shown here. Equal entries are not always repeated. Some structures have more than one record in an assay (separate samples or runs), and their calls can disagree. Active and inactive are the calls of the source. The calls were made as follows: active = hit-call score of the fitted dose curve at least 0.9, where 1 is the maximum; inactive = score below 0.9.

The term AC50 denotes the concentration at which the activity in the assay is half-maximal.

Read-out in one test: Interleukin-8 (IL8), CXCL8 (gene 3576)
Put plainly: BSK_BF4T_IL8: BioMAP Diversity Plus: BF4T Assay for Interleukin-8 (IL8) Biomarker Activity (AID 2284263). The note with it: primary human bronchial epithelial cells with fibroblasts. The essentials: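 Human bronchial epithelial cells with dermal fibroblasts co-culture; IL-8 measured by ELISA 24 hours after dosing, fitted vs DMSO. Cytotoxicity tracked in parallel cultures by SRB total-protein staining.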
Turning to `NC(=O)C(F)(F)C(F)(F)C(F)(F)C(F)(F)F`, the outcome was inactive.
As to `C=C(C)C(=O)OCC(F)(F)C(F)(F)C(F)(F)F`, the outcome was inactive.
Turning to `C=CC(F)(F)C(F)(F)C(F)(F)C(F)(F)C(F)(F)C(F)(F)C(F)(F)C(F)(F)F`, the outcome was inactive.
Take `C=CC(=O)OCC(F)(F)C(F)(F)C(F)(F)C(F)(F)COC(=O)C=C`: the AC50 was 30 µM (active) and the outcome was inactive.
With `C=C(C)C(=O)OCCC(F)(F)C(F)(F)C(F)(F)C(F)(F)C(F)(C(F)(F)F)C(F)(F)F`, the outcome was inactive.
Turning to `O=S(=O)(OCCOC(F)(F)F)C(F)(F)F`, the result was inactive.
In the case of `O=C(O)C(F)(OC(F)(F)C(F)(OC(F)(F)C(F)(F)C(F)(F)F)C(F)(F)F)C(F)(F)F` (configuration not stated), the outcome was inactive.
In the case of `O=C(O)C(F)(F)C(F)(F)F`, the outcome was inactive.
As to `O=C(O)C(F)(F)C(F)(F)C(F)(F)F`, the result was inactive.
As to `OCC(F)(F)C(F)(F)C(F)(F)C(F)F`, the result was inactive.
Same read-out and setting: in the case of `O=C(Cl)C(F)(F)C(F)(F)C(F)(F)C(F)(F)C(F)(F)C(F)(F)C(F)(F)C(F)(F)F` it was “inactive”.
For `OCCCC(F)(F)C(F)(F)C(F)(F)C(F)(F)C(F)(F)C(F)(F)C(F)(F)F`, the AC50 was 40.5 µM (active) and 45.3 µM (active).
In the case of `CC(C)(C)C(=O)CC(=O)C(F)(F)C(F)(F)C(F)(F)F`, the outcome was inactive.
As for `FC(F)(I)C(F)(F)C(F)(F)C(F)(F)I`, the concentration at half-maximal activity (AC50) is 45.6 µM (active) and 51 µM (active) and 55.6 µM (active).
As for `O=S(=O)(O)C(F)(F)C(F)(F)C(F)(F)C(F)(F)C(F)(F)C(F)(F)C(F)(F)F`, the concentration at half-maximal activity (AC50) was 10.4 µM (active) and the outcome was inactive.
`FC(F)(F)C(F)(F)C(F)(F)C(F)(F)CCI`: the outcome was inactive.
For `O=C(O)C(F)(F)C(F)(F)C(F)(F)C(F)(F)C(F)(F)C(F)(F)C(F)(F)C(F)(F)C(F)(F)C(F)(F)C(F)(F)C(F)(F)F`, the outcome was inactive.
Consider `C=CC(=O)OCC(F)(F)C(F)(F)C(F)(F)C(F)(F)C(F)(F)C(F)(F)C(F)(F)F`, for which the result was inactive.
Regarding `FC(F)(F)C(F)(F)C(F)(F)C(F)(F)C(F)(F)C(F)(F)C(F)(F)I`, the half-maximal activity concentration (AC50) is 0.0527 µM (active) and the result was inactive.
Consider `O=C(O)C=C(C(F)(F)F)C(F)(F)F`, for which the result was inactive.
On the same count and under the same terms, in the case of `O=C(O)C(F)(F)C(F)(F)C(F)F` it was “inactive”; in that of `Cc1ccc(S(=O)(=O)OCC(F)(F)C(F)(F)C(F)(F)C(F)(F)C(F)(F)C(F)F)cc1`, “inactive”; in that of `FC(F)(F)C(F)(F)C(F)(F)C(F)(F)C(F)(F)C(F)(F)CC1CO1` (configuration not stated), “inactive”.
On the same count and under the same terms, in the case of `FC(F)(F)C(F)(F)C(F)(F)C(F)(F)C(F)(F)C(F)(F)CCS` it was “inactive”.
Consider `O=C(O)C(F)(F)C(F)(F)C(F)(F)C(F)(F)C(F)(F)C(F)(F)C(F)(F)C(F)(F)Cl`, for which the AC50 was 51.9 µM (active) and 50.3 µM (active).
Regarding `OCC(F)(F)C(F)(F)C(F)(F)F`, the outcome was inactive.
The same measure, in the same setting: in the case of `O=C(O)C(F)(F)C(F)(F)C(F)(F)C(F)(F)C(F)(F)C(F)(F)C(F)(F)C(F)(F)C(F)(F)C(F)F` it was “inactive”.
Same read-out and setting: in the case of `FC(F)(Br)C(F)(F)C(F)(F)C(F)(F)C(F)(F)C(F)(F)Br` it was “inactive”; in that of `O=C(O)C(F)(OC(F)(F)C(F)(OC(F)(F)C(F)(OC(F)(F)C(F)(F)C(F)(F)F)C(F)(F)F)C(F)(F)F)C(F)(F)F` (configuration not stated), “inactive”; in that of `OCC(F)(F)C(F)(F)C(F)(F)C(F)(F)C(F)(F)C(F)(F)F`, “inactive”.
As for `FC(F)(F)C(F)(F)C(F)(F)C(F)(F)C(F)(F)CCI`, the outcome was inactive.
On the same count and under the same terms, in the case of `FC(F)(F)C(F)(F)C(F)(F)C(F)(F)C(F)(F)C(F)(F)C(F)(F)Br` it was “inactive”.
Consider `N=C(N)C(F)(F)C(F)(F)C(F)(F)C(F)(F)C(F)(F)C(F)(F)C(F)(F)F`, for which the result was inactive.
Regarding `C=CC(F)(F)C(F)(F)C(F)(F)C(F)(F)C(F)(F)C(F)(F)C(F)(F)C(F)(F)C=C`, the outcome was inactive.

Read-out in a further test: Interleukin-1 alpha (IL1a), IL1A (gene 3552)
Put plainly: BSK_BF4T_IL1a: BioMAP Diversity Plus: BF4T Assay for Interleukin-1 alpha (IL1a) Biomarker Activity (AID 2284264). The note with it: primary human bronchial epithelial cells with fibroblasts. Summed up: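 ELISA read-out of IL-1α from bronchial epithelial cell/dermal fibroblast co-cultures 24 h after compound addition. Increases scored against DMSO negative control. Cytotoxicity monitored by sulforhodamine B staining of parallel cultures.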
On to `NC(=O)C(F)(F)C(F)(F)C(F)(F)C(F)(F)F`, for which the outcome was inactive.
As for `C=C(C)C(=O)OCC(F)(F)C(F)(F)C(F)(F)F`, the result was inactive.
As for `C=CC(F)(F)C(F)(F)C(F)(F)C(F)(F)C(F)(F)C(F)(F)C(F)(F)C(F)(F)F`, the result was inactive.
On to `C=CC(=O)OCC(F)(F)C(F)(F)C(F)(F)C(F)(F)COC(=O)C=C`, for which the AC50 was 30 µM (active) and 46.8 µM (active).
As for `C=C(C)C(=O)OCCC(F)(F)C(F)(F)C(F)(F)C(F)(F)C(F)(C(F)(F)F)C(F)(F)F`, the outcome was inactive.
In the case of `O=S(=O)(OCCOC(F)(F)F)C(F)(F)F`, the result was inactive.
As to `O=C(O)C(F)(OC(F)(F)C(F)(OC(F)(F)C(F)(F)C(F)(F)F)C(F)(F)F)C(F)(F)F` (configuration not stated), the outcome was inactive.
In the case of `O=C(O)C(F)(F)C(F)(F)F`, the outcome was inactive.
On to `O=C(O)C(F)(F)C(F)(F)C(F)(F)F`, for which the outcome was inactive.
Consider `OCC(F)(F)C(F)(F)C(F)(F)C(F)F`, for which the result was inactive.
`O=C(Cl)C(F)(F)C(F)(F)C(F)(F)C(F)(F)C(F)(F)C(F)(F)C(F)(F)C(F)(F)F`: the half-maximal activity concentration (AC50) was 45.4 µM (active) and 45.6 µM (active) and 56.8 µM (active).
`OCCCC(F)(F)C(F)(F)C(F)(F)C(F)(F)C(F)(F)C(F)(F)C(F)(F)F`: the AC50 was 51.6 µM (active) and 55.4 µM (active).
For `CC(C)(C)C(=O)CC(=O)C(F)(F)C(F)(F)C(F)(F)F`, the result was inactive.
With `FC(F)(I)C(F)(F)C(F)(F)C(F)(F)I`, the half-maximal activity concentration (AC50) is 55.2 µM (active) and 45.6 µM (active) and 47.3 µM (active).
Consider `O=S(=O)(O)C(F)(F)C(F)(F)C(F)(F)C(F)(F)C(F)(F)C(F)(F)C(F)(F)F`, for which the result was inactive.
Consider `FC(F)(F)C(F)(F)C(F)(F)C(F)(F)CCI`, for which the outcome was inactive.
`O=C(O)C(F)(F)C(F)(F)C(F)(F)C(F)(F)C(F)(F)C(F)(F)C(F)(F)C(F)(F)C(F)(F)C(F)(F)C(F)(F)C(F)(F)F`: the result was inactive.
Same read-out and setting: in the case of `C=CC(=O)OCC(F)(F)C(F)(F)C(F)(F)C(F)(F)C(F)(F)C(F)(F)C(F)(F)F` it was “inactive”; in that of `FC(F)(F)C(F)(F)C(F)(F)C(F)(F)C(F)(F)C(F)(F)C(F)(F)I`, “inactive”.
In the case of `O=C(O)C=C(C(F)(F)F)C(F)(F)F`, the result was inactive.
`O=C(O)C(F)(F)C(F)(F)C(F)F`: the result was inactive.
`Cc1ccc(S(=O)(=O)OCC(F)(F)C(F)(F)C(F)(F)C(F)(F)C(F)(F)C(F)F)cc1`: the outcome was inactive.
Still for that read-out and setting: in the case of `FC(F)(F)C(F)(F)C(F)(F)C(F)(F)C(F)(F)C(F)(F)CC1CO1` (configuration not stated) it was “inactive”.
For `FC(F)(F)C(F)(F)C(F)(F)C(F)(F)C(F)(F)C(F)(F)CCS`, the AC50 was 10.9 µM (active) and the outcome was inactive.
Turning to `O=C(O)C(F)(F)C(F)(F)C(F)(F)C(F)(F)C(F)(F)C(F)(F)C(F)(F)C(F)(F)Cl`, the AC50 was 45.2 µM (active) and 44 µM (active).
Regarding `OCC(F)(F)C(F)(F)C(F)(F)F`, the outcome was inactive.
Take `O=C(O)C(F)(F)C(F)(F)C(F)(F)C(F)(F)C(F)(F)C(F)(F)C(F)(F)C(F)(F)C(F)(F)C(F)F`: the AC50 is 38.8 µM (active) and 20.5 µM (active).
Consider `FC(F)(Br)C(F)(F)C(F)(F)C(F)(F)C(F)(F)C(F)(F)Br`, for which the outcome was inactive.
Regarding `O=C(O)C(F)(OC(F)(F)C(F)(OC(F)(F)C(F)(OC(F)(F)C(F)(F)C(F)(F)F)C(F)(F)F)C(F)(F)F)C(F)(F)F` (configuration not stated), the outcome was inactive.
On the same count and under the same terms, in the case of `OCC(F)(F)C(F)(F)C(F)(F)C(F)(F)C(F)(F)C(F)(F)F` it was “inactive”; in that of `FC(F)(F)C(F)(F)C(F)(F)C(F)(F)C(F)(F)CCI`, “inactive”; in that of `FC(F)(F)C(F)(F)C(F)(F)C(F)(F)C(F)(F)C(F)(F)C(F)(F)Br`, “inactive”.
Same read-out and setting: in the case of `N=C(N)C(F)(F)C(F)(F)C(F)(F)C(F)(F)C(F)(F)C(F)(F)C(F)(F)F` it was “inactive”; in that of `C=CC(F)(F)C(F)(F)C(F)(F)C(F)(F)C(F)(F)C(F)(F)C(F)(F)C(F)(F)C=C`, “inactive”.
